Measurements: article PMC11006913

Legend:
Assay in all cases: PBM; 200 nM protein, PBS
Settings in all cases: dsDNA, one strand shown
HOXB4 [1] = target: HOXB4 (Homo sapiens, UniProt P17483 148-234)
HOXA4 [2] = target: HOXA4 (Homo sapiens, UniProt Q00056 201-287, W262R)
HOXB6 [3] = target: HOXB6 (Homo sapiens, UniProt P17509 132-218, K202E)
HOXA4 [4] = target: HOXA4 (Homo sapiens, UniProt Q00056 201-287, R217L)
HOXB4 [5] = target: HOXB4 (Homo sapiens, UniProt P17483 148-234, V174I)
ALX3 [6] = target: ALX3 (Homo sapiens, UniProt O95076 139-225, N203Q)
HOXA4 [7] = target: HOXA4 (Homo sapiens, UniProt Q00056 201-287)
ALX3 [8] = target: ALX3 (Homo sapiens, UniProt O95076 139-225)
ALX3 [9] = target: ALX3 (Homo sapiens, UniProt O95076 139-225, L168Q)
ALX3 [10] = target: ALX3 (Homo sapiens, UniProt O95076 139-225, L168V)
HOXA4 [11] = target: HOXA4 (Homo sapiens, UniProt Q00056 201-287, W262F)
ALX3 [12] = target: ALX3 (Homo sapiens, UniProt O95076 139-225, N203S)
HOXB6 [13] = target: HOXB6 (Homo sapiens, UniProt P17509 132-218)
HOXA7 [14] = target: HOXA7 (Homo sapiens, UniProt P31268 116-202)
HOXA7 [15] = target: HOXA7 (Homo sapiens, UniProt P31268 116-202, W177C)
HOXA2 [16] = target: HOXA2 (Homo sapiens, UniProt O43364 129-215, R185T)
HOXA2 [17] = target: HOXA2 (Homo sapiens, UniProt O43364 129-215, R185K)
HOXA2 [18] = target: HOXA2 (Homo sapiens, UniProt O43364 129-215, Y150S)
HOXA2 [19] = target: HOXA2 (Homo sapiens, UniProt O43364 129-215)
VAX1 [20] = target: VAX1 (Homo sapiens, UniProt Q5SQQ9 86-172)
VAX1 [21] = target: VAX1 (Homo sapiens, UniProt Q5SQQ9 86-172, T142I)
VAX1 [22] = target: VAX1 (Homo sapiens, UniProt Q5SQQ9 86-172, K157R)
HOXD13 [23] = target: HOXD13 (Homo sapiens, UniProt P35453 263-343, T313R)
HOXD13 [24] = target: HOXD13 (Homo sapiens, UniProt P35453 263-343)
HOXD13 [25] = target: HOXD13 (Homo sapiens, UniProt P35453 263-343, T313A)
HOXD13 (Homo sapiens, UniProt P35453 263-343, T313A), sequence (P35453 263-343 T313A): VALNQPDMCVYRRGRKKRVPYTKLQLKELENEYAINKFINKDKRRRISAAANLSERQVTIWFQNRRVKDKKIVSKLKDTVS

HOXB4 (Homo sapiens, UniProt P17483 148-234), sequence (P17483 148-234): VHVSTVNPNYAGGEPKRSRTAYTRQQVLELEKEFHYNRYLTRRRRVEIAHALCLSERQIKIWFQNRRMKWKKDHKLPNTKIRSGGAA
HOXA4 (Homo sapiens, UniProt Q00056 201-287, W262R), sequence (Q00056 201-287 W262R): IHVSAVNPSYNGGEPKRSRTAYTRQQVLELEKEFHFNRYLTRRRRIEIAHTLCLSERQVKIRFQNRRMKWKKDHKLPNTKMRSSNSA
HOXA4 (Homo sapiens, UniProt Q00056 201-287, R217L), sequence (Q00056 201-287 R217L): as the sequence (Q00056 201-287 W262R) above, with R17L, R62W counted along it
HOXA4 (Homo sapiens, UniProt Q00056 201-287), sequence (Q00056 201-287): as the sequence (Q00056 201-287 W262R) above, with R62W counted along it
HOXA4 (Homo sapiens, UniProt Q00056 201-287, W262F), sequence (Q00056 201-287 W262F): as the sequence (Q00056 201-287 W262R) above, with R62F counted along it
HOXA7 (Homo sapiens, UniProt P31268 116-202), sequence (P31268 116-202): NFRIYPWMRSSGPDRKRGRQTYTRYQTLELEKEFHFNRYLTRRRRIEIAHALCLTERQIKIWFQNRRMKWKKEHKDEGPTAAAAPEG
HOXB4 (Homo sapiens, UniProt P17483 148-234, V174I), sequence (P17483 148-234 V174I): as the sequence (P17483 148-234) above, with V27I counted along it
HOXA7 (Homo sapiens, UniProt P31268 116-202, W177C), sequence (P31268 116-202 W177C): as the sequence (P31268 116-202) above, with W62C counted along it
ALX3 (Homo sapiens, UniProt O95076 139-225, N203S), sequence (O95076 139-225 N203S): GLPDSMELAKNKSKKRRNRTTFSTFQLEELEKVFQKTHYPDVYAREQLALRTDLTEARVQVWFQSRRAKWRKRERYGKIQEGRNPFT
HOXA2 (Homo sapiens, UniProt O43364 129-215, R185T), sequence (O43364 129-215 R185T): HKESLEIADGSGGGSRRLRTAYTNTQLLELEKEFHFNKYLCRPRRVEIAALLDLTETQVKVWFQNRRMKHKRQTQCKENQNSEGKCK
HOXA2 (Homo sapiens, UniProt O43364 129-215, Y150S), sequence (O43364 129-215 Y150S): as the sequence (O43364 129-215 R185T) above, with Y22S, T57R counted along it
ALX3 (Homo sapiens, UniProt O95076 139-225, L168V), sequence (O95076 139-225 L168V): as the sequence (O95076 139-225 N203S) above, with L30V, S65N counted along it
HOXA2 (Homo sapiens, UniProt O43364 129-215), sequence (O43364 129-215): as the sequence (O43364 129-215 R185T) above, with T57R counted along it
HOXA2 (Homo sapiens, UniProt O43364 129-215, R185K), sequence (O43364 129-215 R185K): as the sequence (O43364 129-215 R185T) above, with T57K counted along it
ALX3 (Homo sapiens, UniProt O95076 139-225, L168Q), sequence (O95076 139-225 L168Q): as the sequence (O95076 139-225 N203S) above, with L30Q, S65N counted along it
ALX3 (Homo sapiens, UniProt O95076 139-225, N203Q), sequence (O95076 139-225 N203Q): as the sequence (O95076 139-225 N203S) above, with S65Q counted along it
ALX3 (Homo sapiens, UniProt O95076 139-225), sequence (O95076 139-225): as the sequence (O95076 139-225 N203S) above, with S65N counted along it
VAX1 (Homo sapiens, UniProt Q5SQQ9 86-172, K157R), sequence (Q5SQQ9 86-172 K157R): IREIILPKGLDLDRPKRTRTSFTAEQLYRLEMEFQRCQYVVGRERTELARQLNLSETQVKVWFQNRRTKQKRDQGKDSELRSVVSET
HOXB6 (Homo sapiens, UniProt P17509 132-218, K202E), sequence (P17509 132-218 K202E): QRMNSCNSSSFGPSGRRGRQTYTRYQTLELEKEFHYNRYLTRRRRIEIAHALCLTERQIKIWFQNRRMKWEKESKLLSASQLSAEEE
VAX1 (Homo sapiens, UniProt Q5SQQ9 86-172), sequence (Q5SQQ9 86-172): as the sequence (Q5SQQ9 86-172 K157R) above, with R72K counted along it
VAX1 (Homo sapiens, UniProt Q5SQQ9 86-172, T142I), sequence (Q5SQQ9 86-172 T142I): as the sequence (Q5SQQ9 86-172 K157R) above, with T57I, R72K counted along it
HOXB6 (Homo sapiens, UniProt P17509 132-218), sequence (P17509 132-218): as the sequence (P17509 132-218 K202E) above, with E71K counted along it
HOXD13 (Homo sapiens, UniProt P35453 263-343, T313R), sequence (P35453 263-343 T313R): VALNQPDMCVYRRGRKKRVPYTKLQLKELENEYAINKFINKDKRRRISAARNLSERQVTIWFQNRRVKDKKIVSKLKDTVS
HOXD13 (Homo sapiens, UniProt P35453 263-343), sequence (P35453 263-343): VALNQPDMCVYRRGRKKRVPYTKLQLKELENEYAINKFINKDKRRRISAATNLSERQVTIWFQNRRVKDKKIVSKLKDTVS

CCAGGCAG
binding signal (HOXB4 [1]): 7.62 upbm affinity estimate (log intensity, higher = more binding, comparable within an allelic series) | binding signal (HOXA4 [2]): 9.9 upbm affinity estimate (log intensity, higher = more binding, comparable within an allelic series) | binding signal (HOXB6 [3]): 9.02 upbm affinity estimate (log intensity, higher = more binding, comparable within an allelic series) | binding signal (HOXA4 [4]): 9.88 upbm affinity estimate (log intensity, higher = more binding, comparable within an allelic series) | binding signal (HOXB4 [5]): 7.62 upbm affinity estimate (log intensity, higher = more binding, comparable within an allelic series) | binding signal (ALX3 [6]): 7.78 upbm affinity estimate (log intensity, higher = more binding, comparable within an allelic series) | binding signal (HOXA4 [7]): 9.85 upbm affinity estimate (log intensity, higher = more binding, comparable within an allelic series) | binding signal (ALX3 [8]): 7.65 upbm affinity estimate (log intensity, higher = more binding, comparable within an allelic series) | binding signal (ALX3 [9]): 7.7 upbm affinity estimate (log intensity, higher = more binding, comparable within an allelic series) | binding signal (ALX3 [10]): 7.82 upbm affinity estimate (log intensity, higher = more binding, comparable within an allelic series) | binding signal (HOXA4 [11]): 9.95 upbm affinity estimate (log intensity, higher = more binding, comparable within an allelic series) | binding signal (ALX3 [12]): 7.76 upbm affinity estimate (log intensity, higher = more binding, comparable within an allelic series) | binding signal (HOXB6 [13]): 9.1 upbm affinity estimate (log intensity, higher = more binding, comparable within an allelic series)

CGGCAGAG
binding signal (HOXB4 [1]): 7.39 upbm affinity estimate (log intensity, higher = more binding, comparable within an allelic series) | binding signal (HOXA7 [14]): 8.53 upbm affinity estimate (log intensity, higher = more binding, comparable within an allelic series) | binding signal (HOXB4 [5]): 7.51 upbm affinity estimate (log intensity, higher = more binding, comparable within an allelic series) | binding signal (HOXA7 [15]): 8.39 upbm affinity estimate (log intensity, higher = more binding, comparable within an allelic series)

GTTCATTA
binding signal (HOXB4 [1]): 13 upbm affinity estimate (log intensity, higher = more binding, comparable within an allelic series) | binding signal (HOXA7 [14]): 10.2 upbm affinity estimate (log intensity, higher = more binding, comparable within an allelic series) | binding signal (HOXB4 [5]): 13.6 upbm affinity estimate (log intensity, higher = more binding, comparable within an allelic series) | binding signal (HOXA7 [15]): 8.87 upbm affinity estimate (log intensity, higher = more binding, comparable within an allelic series)

CGCCGGGC
binding signal (HOXB4 [1]): 7.64 upbm affinity estimate (log intensity, higher = more binding, comparable within an allelic series) | binding signal (HOXA4 [2]): 9.72 upbm affinity estimate (log intensity, higher = more binding, comparable within an allelic series) | binding signal (HOXA2 [16]): 7.33 upbm affinity estimate (log intensity, higher = more binding, comparable within an allelic series) | binding signal (HOXA4 [4]): 9.76 upbm affinity estimate (log intensity, higher = more binding, comparable within an allelic series) | binding signal (HOXB4 [5]): 7.67 upbm affinity estimate (log intensity, higher = more binding, comparable within an allelic series) | binding signal (HOXA2 [17]): 10.2 upbm affinity estimate (log intensity, higher = more binding, comparable within an allelic series) | binding signal (HOXA4 [7]): 9.84 upbm affinity estimate (log intensity, higher = more binding, comparable within an allelic series) | binding signal (HOXA2 [18]): 10.4 upbm affinity estimate (log intensity, higher = more binding, comparable within an allelic series) | binding signal (HOXA4 [11]): 9.99 upbm affinity estimate (log intensity, higher = more binding, comparable within an allelic series) | binding signal (HOXA2 [19]): 7.24 upbm affinity estimate (log intensity, higher = more binding, comparable within an allelic series)

ACCCGTGG
binding signal (HOXB4 [1]): 7.52 upbm affinity estimate (log intensity, higher = more binding, comparable within an allelic series) | binding signal (HOXA4 [2]): 9.91 upbm affinity estimate (log intensity, higher = more binding, comparable within an allelic series) | binding signal (HOXA4 [4]): 9.76 upbm affinity estimate (log intensity, higher = more binding, comparable within an allelic series) | binding signal (HOXB4 [5]): 7.53 upbm affinity estimate (log intensity, higher = more binding, comparable within an allelic series) | binding signal (HOXA4 [7]): 9.78 upbm affinity estimate (log intensity, higher = more binding, comparable within an allelic series) | binding signal (HOXA4 [11]): 9.9 upbm affinity estimate (log intensity, higher = more binding, comparable within an allelic series)

CAGACCCC
binding signal (HOXB4 [1]): 7.56 upbm affinity estimate (log intensity, higher = more binding, comparable within an allelic series) | binding signal (HOXA7 [14]): 8.69 upbm affinity estimate (log intensity, higher = more binding, comparable within an allelic series) | binding signal (HOXB4 [5]): 7.7 upbm affinity estimate (log intensity, higher = more binding, comparable within an allelic series) | binding signal (ALX3 [6]): 7.73 upbm affinity estimate (log intensity, higher = more binding, comparable within an allelic series) | binding signal (ALX3 [8]): 7.61 upbm affinity estimate (log intensity, higher = more binding, comparable within an allelic series) | binding signal (VAX1 [20]): 6.95 upbm affinity estimate (log intensity, higher = more binding, comparable within an allelic series) | binding signal (ALX3 [9]): 7.69 upbm affinity estimate (log intensity, higher = more binding, comparable within an allelic series) | binding signal (ALX3 [10]): 7.66 upbm affinity estimate (log intensity, higher = more binding, comparable within an allelic series) | binding signal (VAX1 [21]): 7.15 upbm affinity estimate (log intensity, higher = more binding, comparable within an allelic series) | binding signal (HOXA7 [15]): 8.53 upbm affinity estimate (log intensity, higher = more binding, comparable within an allelic series) | binding signal (ALX3 [12]): 7.74 upbm affinity estimate (log intensity, higher = more binding, comparable within an allelic series) | binding signal (VAX1 [22]): 6.94 upbm affinity estimate (log intensity, higher = more binding, comparable within an allelic series)

CTGGCGGC
binding signal (HOXB4 [1]): 7.3 upbm affinity estimate (log intensity, higher = more binding, comparable within an allelic series) | binding signal (HOXA4 [2]): 9.71 upbm affinity estimate (log intensity, higher = more binding, comparable within an allelic series) | binding signal (HOXA7 [14]): 8.57 upbm affinity estimate (log intensity, higher = more binding, comparable within an allelic series) | binding signal (HOXA2 [16]): 7.15 upbm affinity estimate (log intensity, higher = more binding, comparable within an allelic series) | binding signal (HOXA4 [4]): 9.74 upbm affinity estimate (log intensity, higher = more binding, comparable within an allelic series) | binding signal (HOXB4 [5]): 7.49 upbm affinity estimate (log intensity, higher = more binding, comparable within an allelic series) | binding signal (HOXD13 [23]): 9.52 upbm affinity estimate (log intensity, higher = more binding, comparable within an allelic series) | binding signal (HOXA2 [17]): 10.3 upbm affinity estimate (log intensity, higher = more binding, comparable within an allelic series) | binding signal (HOXD13 [24]): 9.59 upbm affinity estimate (log intensity, higher = more binding, comparable within an allelic series) | binding signal (HOXA4 [7]): 9.58 upbm affinity estimate (log intensity, higher = more binding, comparable within an allelic series) | binding signal (HOXD13 [25]): 9.5 upbm affinity estimate (log intensity, higher = more binding, comparable within an allelic series) | binding signal (HOXA2 [18]): 10.5 upbm affinity estimate (log intensity, higher = more binding, comparable within an allelic series) | binding signal (HOXA7 [15]): 8.35 upbm affinity estimate (log intensity, higher = more binding, comparable within an allelic series) | binding signal (HOXA4 [11]): 9.86 upbm affinity estimate (log intensity, higher = more binding, comparable within an allelic series) | binding signal (HOXA2 [19]): 7.36 upbm affinity estimate (log intensity, higher = more binding, comparable within an allelic series)

ACCTCTCG
binding signal (HOXB4 [1]): 7.54 upbm affinity estimate (log intensity, higher = more binding, comparable within an allelic series) | binding signal (HOXA4 [2]): 9.8 upbm affinity estimate (log intensity, higher = more binding, comparable within an allelic series) | binding signal (HOXA4 [4]): 9.73 upbm affinity estimate (log intensity, higher = more binding, comparable within an allelic series) | binding signal (HOXB4 [5]): 7.48 upbm affinity estimate (log intensity, higher = more binding, comparable within an allelic series) | binding signal (HOXA4 [7]): 9.69 upbm affinity estimate (log intensity, higher = more binding, comparable within an allelic series) | binding signal (HOXA4 [11]): 9.82 upbm affinity estimate (log intensity, higher = more binding, comparable within an allelic series)
